Consider nine compounds from PubChem BioAssay.

The source made the active and inactive calls.

Assay [1] can be described thus: small molecules captured by biotinylated probe aFSTL3 – biochemical, small-molecule microarray, fluorescence 635/667, stem cell growth factor project, primary screen (AID 1064).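 Further: measures binding of the biotinylated anti-FSTL3 antibody to printed compounds.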 Conditions: higher = more signal.
Assay [2] can be described thus: binders from COS7 lysate, DM2A8 probe, primary screen, torsin A project, cell lysate, small-molecule microarray, fluorescence 635/667 (AID 1065). Conditions: higher = more signal, COS7 lysate expressing mutant human TOR1A.
Assay [3] is described as follows: small molecules captured by biotinylated probe aFGF2 – biochemical, small-molecule microarray, fluorescence 635/667, stem cell growth factor project, primary screen (AID 1067).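 Further: measures binding of biotinylated aFGF2 protein to printed compounds on slides; z-score merges feature fluorescence and signal-to-noise across triplicate slides.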 Particulars: higher = more signal.
Assay [4] is described as follows: small molecules captured by biotinylated probe aFGF10 – biochemical, small-molecule microarray, fluorescence 635/667, stem cell growth factor project, primary screen (AID 1071).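 Further: score merges 667 nm spot intensity and signal to noise from triplicate slides.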 Particulars: higher = more signal.
Assay [5] has as its target Neurogenic locus notch homolog protein 2 (Homo sapiens) (UniProt Q04721). The experiment in a line: small molecules binding Notch2 protein – biochemical, small-molecule microarray, 635 nm fluorescence, stem cell growth factors, primary screen (AID 1073). Particulars: higher = more signal.
Assay [6] concerns the target Pro-neuregulin-1, membrane-bound isoform (Homo sapiens) (UniProt Q02297). The experiment in a line: small molecules binding neuregulin-1 protein – biochemical, small-molecule microarray, fluorescence 635/667, psychiatric disease protein project, primary screen (AID 1075).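 Further: score combines 667 nm spot fluorescence with signal to noise.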 Particulars: NRG1 binding, 635 nm fluorescence, higher = more signal.
The subject of assay [7] is Neuregulin-1 EGF-like domain. The experiment in a line: small molecules binding NRG1 EGF domain – biochemical, small-molecule microarray, 635 nm fluorescence, primary screen (AID 1081).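 Further: binding of the protein to compounds printed on small-molecule microarray slides.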 Conditions: higher = more signal.
A short description of assay [8]: FRG1 expression reporter modulators in myotubes – cell-based, C2C12 myotubes, firefly/Renilla luciferase, luminescence, FRG1 inhibition for FSHD, primary screen (AID 1084). Particulars: FRG1 promoter luciferase, higher = more signal, called active from +8 up or from −8 down.
Assay [9] is described as follows: small molecules captured by biotinylated probe aFST – biochemical, small-molecule microarray, fluorescence 635/667, stem cell growth factor project, primary screen (AID 1086).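 Further: score merges 667 nm fluorescence with signal-to-noise of each printed compound spot.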 Conditions: higher = more signal.
Assay [10] in a line: binders of probe aHhip on microarray, primary screen, stem cell growth factor project, biochemical, small-molecule microarray, fluorescence 635/667 (AID 1087).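 Further: score merges spot fluorescence at 667nm with spot signal to noise ratio.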 Conditions: higher = more signal.
Assay [11] has as its system PRMT1 (protein arginine N-methyltransferase 1). Kind of assay: small molecules binding arginine methyltransferase PRMT1 – biochemical, small-molecule microarray, 635 nm fluorescence, primary screen (AID 1088).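 Further: binding of Prmt1 protein to compounds spotted on small-molecule microarray slides.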 Particulars: higher = more signal.
Assay [12] in a line: growth effects on S. cerevisiae YJM789 – YJM789 clinical isolate, OD600, 24 h, basal, primary screen (AID 1089).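 Further: growth of clinical yeast isolate S. cerevisiae YJM 789 seeded 1000 cells per well; test concentration not given here.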 Particulars: higher = more signal, called active from +8 up or from −8 down.
Assay [13] in a line: S. pombe growth modifiers, basal conditions – strain 972, OD600, 24 h, no modulator, primary screen (AID 1090).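 Further: basal condition with compound alone and no growth modifier present; test concentration not given here.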 Conditions: S. pombe 972 growth, higher = more signal, called active from +8 up or from −8 down.
Assay [14] can be described thus: budding yeast growth modifiers under rapamycin – strain BY4716, OD600, 96 h, primary screen (AID 1091). Further: test concentration not given here. Particulars: S. cerevisiae BY4716 + rapamycin, higher = more signal, called active from +8 up or from −8 down.
Assay [15] concerns the target Torsin-1A-interacting protein 2 (Homo sapiens) (UniProt Q8NFQ8). Kind of assay: small molecules binding lysate-expressed LULL1 – cell lysate, human LULL1 lysate, 635/667 nm fluorescence, primary screen (AID 1092).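 Further: probe is lysate of COS7 cells overexpressing human LULL1; score merges per-feature 667 nm fluorescence with signal-to-noise.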 Conditions: small-molecule microarray, hLULL1 lysate binding, 635 nm fluorescence; higher = more signal.
Assay [16] in a line: optical density change of DRC41 E. coli – strain DRC41, OD650, 24 h, E. coli filamentation project, primary screen (AID 1093).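 Further: MC1000 strain lacking acrAB efflux and sulA so SOS filamentation is blocked; test concentration not given here.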 Conditions: E. coli DRC41 growth, higher = more signal, called active from +8 up or from −8 down.
Assay [17] is described as follows: probe aLefty2 binding to arrayed compounds – biochemical, biotinylated probe, 635/667 nm fluorescence, primary screen (AID 1094).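 Further: score merges spot fluorescence near 667 nm with spot signal-to-noise ratio.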 Particulars: small-molecule microarray, higher = more signal.
For assay [18], the system named is Noggin (protein binding on small-molecule microarray). The experiment in a line: small molecules binding Noggin protein – biochemical, 635/667 nm fluorescence, primary screen (AID 1095).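 Further: score merges 667 nm feature fluorescence with signal to noise over triplicate slides.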 Particulars: 635 nm fluorescence, higher = more signal.
Assay [19] concerns the target Neurogenic locus notch homolog protein 3 (Homo sapiens) (UniProt Q9UM47). The experiment in a line: small molecules binding NOTCH3 protein – biochemical, 635/667 nm fluorescence, primary screen (AID 1096). Conditions: small-molecule microarray, 635 nm fluorescence, higher = more signal.
Assay [20] can be described thus: probe aEGFR binding to arrayed compounds – biochemical, biotinylated probe, 635/667 nm fluorescence, primary screen (AID 1097).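 Further: probe is a biotinylated anti-EGFR antibody binding compounds printed on slides; score combines fluorescence near 667 nm and signal to noise of each spot.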 Particulars: small-molecule microarray, higher = more signal.

Neurogenic locus notch homolog protein 3 (Homo sapiens), sequence (Q9UM47 whole entry, looked up): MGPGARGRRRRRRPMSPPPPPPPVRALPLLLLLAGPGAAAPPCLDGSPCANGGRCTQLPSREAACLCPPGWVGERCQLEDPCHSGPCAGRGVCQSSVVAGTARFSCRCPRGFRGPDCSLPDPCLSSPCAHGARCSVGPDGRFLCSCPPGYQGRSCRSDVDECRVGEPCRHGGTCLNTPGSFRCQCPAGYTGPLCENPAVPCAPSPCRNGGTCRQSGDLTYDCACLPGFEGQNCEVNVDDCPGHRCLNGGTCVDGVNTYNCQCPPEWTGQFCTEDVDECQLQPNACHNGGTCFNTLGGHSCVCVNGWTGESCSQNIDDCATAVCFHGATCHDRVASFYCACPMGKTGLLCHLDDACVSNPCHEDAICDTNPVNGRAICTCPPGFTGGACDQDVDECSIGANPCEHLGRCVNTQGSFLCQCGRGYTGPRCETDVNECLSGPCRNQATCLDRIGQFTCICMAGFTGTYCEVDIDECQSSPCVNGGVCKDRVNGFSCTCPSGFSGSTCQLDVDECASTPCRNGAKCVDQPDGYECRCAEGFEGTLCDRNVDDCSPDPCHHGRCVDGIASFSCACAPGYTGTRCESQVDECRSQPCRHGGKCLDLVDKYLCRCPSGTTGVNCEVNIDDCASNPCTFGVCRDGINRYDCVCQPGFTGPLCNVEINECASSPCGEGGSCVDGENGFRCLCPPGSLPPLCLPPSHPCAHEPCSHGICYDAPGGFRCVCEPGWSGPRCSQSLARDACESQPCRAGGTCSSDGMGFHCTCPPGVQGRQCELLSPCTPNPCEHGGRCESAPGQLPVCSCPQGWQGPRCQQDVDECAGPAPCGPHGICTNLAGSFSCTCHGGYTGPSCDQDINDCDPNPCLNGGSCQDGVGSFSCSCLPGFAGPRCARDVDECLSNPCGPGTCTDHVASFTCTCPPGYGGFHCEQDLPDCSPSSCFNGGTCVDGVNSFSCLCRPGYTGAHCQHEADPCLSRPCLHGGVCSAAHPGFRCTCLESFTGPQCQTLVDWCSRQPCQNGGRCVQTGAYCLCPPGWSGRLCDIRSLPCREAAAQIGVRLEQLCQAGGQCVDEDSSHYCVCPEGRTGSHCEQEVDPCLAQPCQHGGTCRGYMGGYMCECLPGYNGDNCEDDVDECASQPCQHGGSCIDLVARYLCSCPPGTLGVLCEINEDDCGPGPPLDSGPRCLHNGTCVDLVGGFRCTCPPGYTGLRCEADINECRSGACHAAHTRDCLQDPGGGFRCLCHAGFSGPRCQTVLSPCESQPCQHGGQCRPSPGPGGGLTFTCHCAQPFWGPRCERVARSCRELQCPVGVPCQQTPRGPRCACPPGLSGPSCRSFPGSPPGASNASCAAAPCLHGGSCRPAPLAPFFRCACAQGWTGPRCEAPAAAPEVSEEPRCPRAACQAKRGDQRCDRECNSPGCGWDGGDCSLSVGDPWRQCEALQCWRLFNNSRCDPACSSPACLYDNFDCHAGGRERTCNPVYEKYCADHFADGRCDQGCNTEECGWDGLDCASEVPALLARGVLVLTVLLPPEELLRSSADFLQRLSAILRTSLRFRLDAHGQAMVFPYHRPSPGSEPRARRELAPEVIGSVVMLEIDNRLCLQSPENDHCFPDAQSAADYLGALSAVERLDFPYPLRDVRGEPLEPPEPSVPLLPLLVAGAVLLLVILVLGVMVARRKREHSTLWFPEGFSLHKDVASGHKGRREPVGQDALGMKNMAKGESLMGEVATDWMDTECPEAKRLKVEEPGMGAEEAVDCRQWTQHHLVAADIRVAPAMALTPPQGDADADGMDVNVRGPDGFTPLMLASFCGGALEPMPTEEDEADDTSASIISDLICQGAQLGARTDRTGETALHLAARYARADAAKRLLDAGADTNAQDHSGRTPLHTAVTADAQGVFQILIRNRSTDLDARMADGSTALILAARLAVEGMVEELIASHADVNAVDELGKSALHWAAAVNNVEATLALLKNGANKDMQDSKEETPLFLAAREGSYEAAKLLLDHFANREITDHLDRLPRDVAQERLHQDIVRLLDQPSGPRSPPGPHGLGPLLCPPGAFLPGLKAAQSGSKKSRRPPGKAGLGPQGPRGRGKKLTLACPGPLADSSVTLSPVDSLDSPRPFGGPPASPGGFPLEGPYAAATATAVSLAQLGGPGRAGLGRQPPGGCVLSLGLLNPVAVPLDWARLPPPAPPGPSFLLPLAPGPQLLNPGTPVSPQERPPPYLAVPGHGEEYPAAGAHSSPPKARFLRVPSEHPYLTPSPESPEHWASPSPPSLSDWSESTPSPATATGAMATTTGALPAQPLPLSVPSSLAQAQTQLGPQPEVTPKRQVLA
Torsin-1A-interacting protein 2 (Homo sapiens), sequence (Q8NFQ8 whole entry, looked up): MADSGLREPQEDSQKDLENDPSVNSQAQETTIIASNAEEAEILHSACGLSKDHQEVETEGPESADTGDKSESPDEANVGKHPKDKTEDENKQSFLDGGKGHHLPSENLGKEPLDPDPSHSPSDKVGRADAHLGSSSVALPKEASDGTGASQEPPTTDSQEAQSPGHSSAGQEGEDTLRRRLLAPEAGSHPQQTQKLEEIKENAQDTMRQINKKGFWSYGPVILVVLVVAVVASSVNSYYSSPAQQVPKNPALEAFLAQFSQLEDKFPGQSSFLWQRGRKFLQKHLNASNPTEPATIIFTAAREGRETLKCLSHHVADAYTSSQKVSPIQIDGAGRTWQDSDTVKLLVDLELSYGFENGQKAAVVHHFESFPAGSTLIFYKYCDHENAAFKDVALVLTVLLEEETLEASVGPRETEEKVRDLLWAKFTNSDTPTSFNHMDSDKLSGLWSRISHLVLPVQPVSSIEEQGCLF
Pro-neuregulin-1, membrane-bound isoform (Homo sapiens), sequence (Q02297 whole entry, looked up, the tested form may be a part, canonical isoform): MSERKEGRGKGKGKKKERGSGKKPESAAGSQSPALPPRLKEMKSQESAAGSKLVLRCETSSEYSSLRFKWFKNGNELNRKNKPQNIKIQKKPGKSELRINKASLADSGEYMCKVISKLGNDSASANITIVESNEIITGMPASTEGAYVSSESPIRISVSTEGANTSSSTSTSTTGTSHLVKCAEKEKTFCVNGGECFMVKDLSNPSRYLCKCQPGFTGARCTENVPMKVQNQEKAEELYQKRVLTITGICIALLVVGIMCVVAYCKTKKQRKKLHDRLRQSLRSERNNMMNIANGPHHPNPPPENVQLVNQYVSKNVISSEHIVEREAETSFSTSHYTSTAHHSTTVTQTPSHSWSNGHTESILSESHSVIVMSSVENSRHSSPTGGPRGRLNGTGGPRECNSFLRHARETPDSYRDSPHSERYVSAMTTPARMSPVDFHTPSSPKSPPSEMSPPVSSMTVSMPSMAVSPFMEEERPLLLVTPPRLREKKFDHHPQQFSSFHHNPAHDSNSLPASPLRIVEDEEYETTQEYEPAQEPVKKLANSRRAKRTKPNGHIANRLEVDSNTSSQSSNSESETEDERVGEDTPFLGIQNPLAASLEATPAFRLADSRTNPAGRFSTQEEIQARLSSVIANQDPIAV

Turning to `CCOC(=O)C[C@H]1[C@H](OC(=O)c2cc3ccccc3oc2=O)[C@@H](NC(=O)c2ccc(-c3ccccc3)cc2)c2cc(OCCCO)ccc2N1C(=O)c1ccccc1`, the composite z-score in assay [1] was -0.561; in assay [2] it was 1.07; in assay [3] it was 0.0407; in assay [4], 0.731; in assay [5], 1.36; in assay [6], 0.687. In addition, the composite z-score in assay [7] was 1.31; in [9] it was 0.497; in assay [10], 0.102; in assay [11], 1.02; in assay [15], 1.21; in assay [17], -0.0367. Also, the composite z-score was found to be 1.68 in assay [18], 1.09 in assay [19] and 0.0526 in [20]. The z-score in assay [8] is 0.335 (inactive); in assay [12], 0.11 (inactive); in assay [13] it was -1.64 (inactive); in assay [14], 0.117 (inactive); in [16], 1.56 (inactive).
Consider `NCCCCCCNC(=O)[C@@H]1C[C@@H]2C(=O)N[C@@H](CCCCN)C(=O)N2[C@@H]1c1cccc(OCCO)c1`, for which the composite z-score in [1] was 1.06; in [2], 1.81; in assay [3] it was 0.221; in [4] it was -0.127; in [5] it was 0.303; in [6], 2.53. The composite z-score in assay [7] was 1.2; in assay [9], -0.175; in assay [10], 0.704; in assay [11], 1.28; in assay [15], 2.14; in [17], 0.885. Also, the figures for the composite z-score in [18], in assay [19] and in [20] were 0.763, 0.362 and 0.393, respectively. The z-score in assay [8] is 3.25 (inactive); in assay [12], 0.825 (inactive); in assay [13], 0.962 (inactive); in [14], 0.487 (inactive); in [16], 0.398 (inactive).
On to `COC(=O)[C@@]1(Cc2ccccc2)[C@H]2c3cc(C(=O)N(C)C)n(CCN4CNCC4=O)c3C[C@H]2CN1C(=O)c1ccccc1`, for which the composite z-score in assay [1] is 1.13; in assay [2], 1.89; in assay [3], 0.539; in assay [4], 0.307; in [5] it was -0.0763; in assay [6], 1.71. Besides, the composite z-score in assay [7] worked out at 1.22; in assay [9] it was 2; in assay [10], 0.478; in assay [11] it was 0.304; in assay [15], 1.42; in assay [17] it was 0.96. Moreover, the composite z-score was -0.652 in assay [18], 0.0743 in assay [19] and 0.385 in [20]. The z-score is 0.37 (inactive) in [8]; 0.258 (inactive) in [12]; 0.707 (inactive) in assay [13]; 0.1 (inactive) in assay [14]; -0.0469 (inactive) in [16].
In the case of `COc1ccc([Si](C)(C)[C@@H]2[C@@H](CCn3cc([C@H](O)c4ccccc4)nn3)O[C@]3(C(=O)N(Cc4ccc(N5CCC5=O)cc4)c4ccccc43)[C@H]2C)cc1`, the composite z-score was 0.554 in assay [1]; -0.163 in [2]; -0.164 in [3]; -0.127 in [4]; -0.564 in assay [5]; 0.189 in assay [6]. Besides, the composite z-score was 0.142 in assay [7]; -0.201 in [9]; -0.503 in assay [10]; 0.0655 in [11]; 0.309 in [15]; -0.177 in assay [17]. Further, the composite z-score was 1.13 in [18], -0.231 in assay [19] and -0.313 in [20]. For the same compound, the z-score is -0.96 (inactive) in assay [8]; 0.297 (inactive) in assay [12]; 0.375 (inactive) in assay [13]; 3.51 (inactive) in assay [14]; 0.705 (inactive) in [16].
For `O=C1N(Cc2ccccc2)c2ccccc2[C@@H]2OC(c3ccc(OCCCO)cc3)=N[C@]12Cc1ccccc1`, the composite z-score in assay [1] is 0.677; in [2], -0.603; in assay [3], 0.06; in assay [4], 0.569; in assay [5] it was 0.848; in assay [6], -0.329. The composite z-score stood at 1.19 in [7]; 0.191 in assay [9]; 0.113 in assay [10]; 1.38 in assay [11]; 2.93 in assay [15]; 0.0759 in assay [17]. The results for the composite z-score in [18], in assay [19] and in [20] were 0.307, 0.804 and -0.0391, respectively. Also, the z-score in assay [8] is -2.82 (inactive); in [12], -0.548 (inactive); in assay [13] it was -1.14 (inactive); in assay [14], 4.88 (inactive); in assay [16] it was 0.8 (inactive).
In the case of `COc1ccc(C(O)C2C=CC3C(=O)N(c4ccccc4)C(=O)C3N2Nc2ccc([N+](=O)[O-])cc2)cc1` (stereo not given), the composite z-score was 0.928 in assay [1]; -0.0823 in [2]; 0.25 in assay [3]; 0.935 in [4]; 1.64 in [5]; 0.546 in assay [6]. For the same compound, the composite z-score was 1.16 in assay [7]; 1.18 in assay [9]; -0.149 in [10]; 1.11 in assay [11]; 3.09 in [15]; 0.432 in assay [17]. Besides, the composite z-score in [18] is 0.0062; in [19], 1.1; in assay [20] it was 0.239. Further, the z-score is -1 (inactive) in [8]; 0.137 (inactive) in [12]; 1.4 (inactive) in assay [13]; 3.22 (inactive) in assay [14]; -0.909 (inactive) in assay [16].
`COc1ccc(CN(C2=CC[C@@]3(C(N)=O)C(=O)C(Cl)=C(Cl)C(=O)[C@@]3(C#N)C2)S(=O)(=O)c2ccc(Br)cc2)cc1`: the composite z-score was -0.181 in assay [1]; -0.0483 in [2]; -0.0657 in assay [3]; 0.497 in assay [4]; 0.765 in [5]; 0.914 in assay [6]. Further, the composite z-score in assay [7] is 1.11; in [9] it was 0.343; in assay [10], 0.0176; in assay [11], -0.196; in assay [15] it was 3.31; in [17] it was 0.0496. For the same compound, the composite z-score in assay [18] was -0.0701; in [19], -0.366; in assay [20] it was -0.111. Also, the z-score in [8] is -0.991 (inactive); in assay [12], -1.62 (inactive); in assay [13], -2.63 (inactive); in assay [14] it was -0.266 (inactive); in assay [16], 1.29 (inactive).
As for `CC(CO)N1C(=O)[C@@H]2[C@H]3C(=O)OCC=C[C@H]3OC23C=CCN(C(C)(C)C)C(=O)[C@@H]13` (stereo not given in full), the composite z-score in assay [1] is -0.279; in [2], 0.261; in assay [3] it was -0.128; in assay [4] it was 0.337; in [5], -0.175; in assay [6] it was -0.305. Also, the composite z-score is 1.51 in [7]; -0.415 in assay [9]; -0.0618 in assay [10]; -0.507 in assay [11]; -1.25 in assay [15]; -0.103 in [17]. In addition, the composite z-score in [18] was -0.429; in [19], -0.0056; in [20], -0.0656. Moreover, the z-score is 1.76 (inactive) in assay [8]; -0.0994 (inactive) in assay [12]; -0.0932 (inactive) in assay [13]; -0.422 (inactive) in assay [14]; -0.607 (inactive) in assay [16].
For the compound `CCOC(=O)[C@H]1[C@@H]2C(=O)N3CCC[C@H]3[C@H](O[Si](C(C)C)(C(C)C)C(C)C)[C@H]2C=C2CCN(S(=O)(=O)c3ccc(C)cc3)C[C@H]21`, the composite z-score in [1] is -0.646; in [2], 0.336; in [3] it was -0.118; in assay [4], 0.248; in assay [5], 0.966; in assay [6], 0.319. Further, the composite z-score in [7] was 1.08; in assay [9], 0.125; in [10] it was -0.164; in assay [11], 1.55; in assay [15], 2.38; in assay [17], -0.0795. Besides, the figures for the composite z-score in [18], in assay [19] and in [20] were 0.55, 1.09 and -0.0978, respectively. The z-score was -0.647 (inactive) in [8]; -0.212 (inactive) in assay [12]; -0.772 (inactive) in assay [13]; 1.04 (inactive) in [14]; -0.717 (inactive) in assay [16].
